# Measurements: PubChem BioAssay AID1159580 (chemical genetic matrix, 2015)
# Out of some 5,500 compounds screened, about 2,000 (36%) were called active. Another 18% or so got no clear call; they are omitted. The list shows a part of the results. Unmarked numbers belong to inactive results. Cut-off read from the data, not from the text of the source: active = normalized growth mostly below about 0.91 (no sharp cut-off); inconclusive = no clear call, values can overlap the other calls; inactive = mostly above about 0.92.
# Test: chemical genetic growth profiling, strain panel (AID 1159580);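 note: tested at 20 µM; growth read once vehicle control cultures reached saturation at 30 °C; 1 = growth at the plate median or of vehicle wells; lower values mean less growth of the strain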
# Conditions: S. cerevisiae deletion strains, growth OD
# [1] = locus YAL021C, strain ccr4, stronger effect = lower value
# [2] = locus YAL026C, strain drs2, stronger effect = lower value
# [3] = locus YAL030W, strain snc1, stronger effect = lower value
# [4] = locus YBL061C, strain skt5, stronger effect = lower value
# [5] = locus YBR009C, strain hhf1, stronger effect = lower value
# [6] = locus YBR023C, strain chs3, stronger effect = lower value
# [7] = locus YBR171W, strain sec66, stronger effect = lower value
# [8] = locus YBR231C, strain swc5, stronger effect = lower value
# [9] = locus YBR279W, strain paf1, stronger effect = lower value
# [10] = locus YCL011C, strain gbp2, stronger effect = lower value
# [11] = locus YCL016C, strain dcc1, stronger effect = lower value
# [12] = locus YCL069W, strain vba3, stronger effect = lower value
# [13] = locus YCR088W, strain abp1, stronger effect = lower value
# [14] = locus YDL005C, strain med2, stronger effect = lower value
# [15] = locus YDL040C, strain nat1, stronger effect = lower value
# [16] = locus YDR001C, strain nth1, stronger effect = lower value
# [17] = locus YDR069C, strain doa4, stronger effect = lower value
# [18] = locus YDR137W, strain rgp1, stronger effect = lower value
# [19] = locus YDR159W, strain sac3, stronger effect = lower value
# [20] = locus YDR297W, strain sur2, stronger effect = lower value
# [21] = locus YDR334W, strain swr1, stronger effect = lower value
# [22] = locus YDR335W, strain msn5, stronger effect = lower value
# [23] = locus YDR392W, strain spt3, stronger effect = lower value
# [24] = locus YEL003W, strain gim4, stronger effect = lower value
# [25] = locus YEL037C, strain rad23, stronger effect = lower value
# [26] = locus YER015W, strain faa2, stronger effect = lower value
# [27] = locus YER016W, strain bim1, stronger effect = lower value
# [28] = locus YER111C, strain swi4, stronger effect = lower value
# [29] = locus YER155C, strain BEM2 (second series), stronger effect = lower value
# [30] = locus YFR010W, strain ubp6, stronger effect = lower value
# [31] = locus YGL167C, strain pmr1, stronger effect = lower value
# [32] = locus YGL173C, strain kem1, stronger effect = lower value
# [33] = locus YGL227W, strain vid30, stronger effect = lower value
# [34] = locus YGL240W, strain doc1, stronger effect = lower value
# [35] = locus YGL253W, strain hxk2, stronger effect = lower value
# [36] = locus YHR013C, strain ard1, stronger effect = lower value
# [37] = locus YHR027C, strain rpn1, stronger effect = lower value
# [38] = locus YHR142W, strain chs7, stronger effect = lower value
# [39] = locus YJL092W, strain hpr5, stronger effect = lower value
# [40] = locus YJL095W, strain BCK1 (second series), stronger effect = lower value
# [41] = locus YJL115W, strain asf1, stronger effect = lower value
# [42] = locus YJL129C, strain trk1, stronger effect = lower value
# [43] = locus YJL154C, strain vps35, stronger effect = lower value
# [44] = locus YJL164C, strain tpk1, stronger effect = lower value
# [45] = locus YJL166W, strain qcr8, stronger effect = lower value
# [46] = locus YJL187C, strain SWE1, stronger effect = lower value
# [47] = locus YKL160W, strain elf1, stronger effect = lower value
# [48] = locus YKR026C, strain gcn3, stronger effect = lower value
# [49] = locus YKR091W, strain srl3, stronger effect = lower value
# [50] = locus YLL001W, strain dnm1, stronger effect = lower value
# [51] = locus YLL026W, stronger effect = lower value
# [52] = locus YLL041C, strain sdh2, stronger effect = lower value
# [53] = locus YLR027C, strain aat2, stronger effect = lower value
# [54] = locus YLR221C, strain rsa3, stronger effect = lower value
# [55] = locus YLR258W, strain gsy2, stronger effect = lower value
# [56] = locus YLR262C, strain YPT6 (second series), stronger effect = lower value
# [57] = locus YLR320W, strain mms22, stronger effect = lower value
# [58] = locus YLR342W, strain FKS1, stronger effect = lower value
# [59] = locus YLR357W, strain rsc2, stronger effect = lower value
# [60] = locus YLR370C, strain arc18, stronger effect = lower value
# [61] = locus YLR384C, strain iki3, stronger effect = lower value
# [62] = locus YML120C, strain ndi1, stronger effect = lower value
# [63] = locus YMR058W, strain fet3, stronger effect = lower value
# [64] = locus YMR125W, strain sto1, stronger effect = lower value
# [65] = locus YMR129W, stronger effect = lower value
# [66] = locus YMR205C, strain PFK2, stronger effect = lower value
# [67] = locus YMR231W, strain pep5, stronger effect = lower value
# [68] = locus YNL071W, strain lat1, stronger effect = lower value
# [69] = locus YNL209W, strain ssb2, stronger effect = lower value
# [70] = locus YNL248C, strain rpa49, stronger effect = lower value
# [71] = locus YNL322C, strain KRE1 (second series), stronger effect = lower value
# [72] = locus YNR049C, strain mso1, stronger effect = lower value
# [73] = locus YOR001W, strain rrp6, stronger effect = lower value
# [74] = locus YOR070C, strain gyp1, stronger effect = lower value
# [75] = locus YOR080W, strain dia2, stronger effect = lower value
# [76] = locus YOR083W, strain WHI5, stronger effect = lower value
# [77] = locus YOR106W, strain vam3, stronger effect = lower value
# [78] = locus YOR265W, strain rbl2, stronger effect = lower value
# [79] = locus YOR270C, strain vph1, stronger effect = lower value
# [80] = locus YOR290C, strain snf2, stronger effect = lower value
# [81] = locus YPL051W, strain arl3, stronger effect = lower value
# [82] = locus YPL078C, strain atp4, stronger effect = lower value
# [83] = locus YPL106C, strain sse1, stronger effect = lower value
# [84] = locus YPL240C, strain hsp82, stronger effect = lower value
smiles,measurement,setting,value
CC(CC(=O)C1OC1(C)C)C1C(=O)CC2(C)C3=CCC4C(C)(C)C(OC5OCC(O)C(O)C5O)CCC45CC35C(O)CC12C (configuration not stated),normalized growth,[1],1.03
same,normalized growth,[2],1.01
same,normalized growth,[3],1.04
same,normalized growth,[4],1.02
same,normalized growth,[5],1.02
same,normalized growth,[6],1.01
same,normalized growth,[7],1.03
same,normalized growth,[8],1.02
same,normalized growth,[9],1.02
same,normalized growth,[10],1.02
same,normalized growth,[11],1
same,normalized growth,"locus YCL061C, strain MRC1, stronger effect = lower value",1.02
same,normalized growth,[12],1.01
same,normalized growth,[13],1.02
same,normalized growth,[14],1.03
same,normalized growth,[15],1.02
same,normalized growth,[16],1.02
same,normalized growth,[17],1.03
same,normalized growth,[18],1.04
same,normalized growth,[19],1.04
same,normalized growth,"locus YDR195W, strain ref2",1.01
same,normalized growth,[20],1.02
same,normalized growth,[21],1.01
same,normalized growth,[22],1.02
same,normalized growth,[23],1.03
same,normalized growth,[24],1.02
same,normalized growth,[25],1.04
same,normalized growth,"locus YEL061C, strain CIN8 (second series), stronger effect = lower value",1.02
same,normalized growth,[26],1.02
same,normalized growth,[27],1.02
same,normalized growth,[28],1.03
same,normalized growth,[29],1.03
same,normalized growth,[30],1.03
same,normalized growth,[31],1.03
same,normalized growth,[32],1.02
same,normalized growth,[33],1.02
same,normalized growth,[34],1.03
same,normalized growth,[35],1.01
same,normalized growth,[36],1.08
same,normalized growth,[37],1.02
same,normalized growth,[38],1.01
same,normalized growth,[39],1.02
same,normalized growth,[40],1.03
same,normalized growth,[41],1.01
same,normalized growth,[42],1.01
same,normalized growth,[43],1.02
same,normalized growth,[44],1.01
same,normalized growth,[45],1.02
same,normalized growth,[46],1.02
same,normalized growth,[47],1.03
same,normalized growth,[48],1.03
same,normalized growth,[49],1.03
same,normalized growth,[50],1.01
same,normalized growth,[51],1.02
same,normalized growth,[52],1.01
same,normalized growth,[53],1.03
same,normalized growth,[54],1.02
same,normalized growth,[55],1.01
same,normalized growth,[56],1.05
same,normalized growth,[57],1.04
same,normalized growth,[58],1.01
same,normalized growth,[59],1.02
same,normalized growth,[60],1.02
same,normalized growth,[61],1.02
same,normalized growth,[62],1.02
same,normalized growth,[63],1.02
same,normalized growth,[64],1.03
same,normalized growth,[65],1.02
same,normalized growth,[66],1.03
same,normalized growth,[67],1.01
same,normalized growth,[68],1.01
same,normalized growth,[69],1.02
same,normalized growth,[70],1.02
same,normalized growth,[71],1.03
same,normalized growth,[72],1.02
same,normalized growth,[73],1.02
same,normalized growth,[74],1.01
same,normalized growth,[75],1.03
same,normalized growth,[76],1.02
same,normalized growth,[77],1.03
same,normalized growth,[78],1.01
same,normalized growth,[79],1.02
same,normalized growth,[80],1.02
same,normalized growth,[81],1.02
same,normalized growth,[82],1.02
same,normalized growth,[83],1.04
same,normalized growth,[84],1.04
CC1(C)CCC2(C(=O)O)CCC3(C)C(=CCC4C5(C)CCC(O)C(C)(C)C5C(O)CC43C)C2C1 (configuration not stated),normalized growth,[1],1
same,normalized growth,[2],1.04
same,normalized growth,[3],1.03
same,normalized growth,[4],1.03
same,normalized growth,[5],1.02
same,normalized growth,[6],1.04
same,normalized growth,[7],1.05
same,normalized growth,[8],1.03
same,normalized growth,[9],1.03
same,normalized growth,[10],1.02
same,normalized growth,[11],1.01
same,normalized growth,[12],1.03
same,normalized growth,[13],1.04
same,normalized growth,[14],0.246 (active)
same,normalized growth,[15],1.04
same,normalized growth,[16],1.03
same,normalized growth,[17],1.11 [resistant] (active)
same,normalized growth,[18],0.871
same,normalized growth,[19],1.01
same,normalized growth,"locus YDR195W, strain ref2",1.06
same,normalized growth,[20],1.04
same,normalized growth,[21],1.04
same,normalized growth,[22],1.01
same,normalized growth,[23],0.966
same,normalized growth,[24],1.01
same,normalized growth,[25],1.02
same,normalized growth,[26],1.03
same,normalized growth,[27],1.04
same,normalized growth,[28],1.02
same,normalized growth,[29],1.03
same,normalized growth,[30],1.06
same,normalized growth,[31],1.05
same,normalized growth,[32],1.03
same,normalized growth,[33],1.04
same,normalized growth,[34],0.961
same,normalized growth,[35],1.04
same,normalized growth,[36],1.12
same,normalized growth,[37],1.04
same,normalized growth,[38],1.02
same,normalized growth,[39],1.04
same,normalized growth,[40],1.05
same,normalized growth,[41],1.03
same,normalized growth,[42],0.972
same,normalized growth,[43],1.02
same,normalized growth,[44],1.02
same,normalized growth,[45],1.02
same,normalized growth,[46],1.03
same,normalized growth,[47],1.03
same,normalized growth,[48],1.05
same,normalized growth,[49],1.03
same,normalized growth,[50],1.02
same,normalized growth,[51],1.03
same,normalized growth,[52],1.05
same,normalized growth,[53],1.04
same,normalized growth,[54],1.03
same,normalized growth,[55],1.02
same,normalized growth,[56],0.938
same,normalized growth,[57],1.02
same,normalized growth,[58],1.04
same,normalized growth,[59],1.01
same,normalized growth,[60],1.04
same,normalized growth,[61],1.04
same,normalized growth,[62],1.02
same,normalized growth,[63],1.01
same,normalized growth,[64],1.03
same,normalized growth,[65],1.03
same,normalized growth,[66],1.02
same,normalized growth,[67],1.02
same,normalized growth,[68],1.05
same,normalized growth,[69],1.04
same,normalized growth,[70],1.01
same,normalized growth,[71],1.05
same,normalized growth,[72],1.04
same,normalized growth,[73],0.964
same,normalized growth,[74],1.03
same,normalized growth,[75],1.04
same,normalized growth,[76],1.02
same,normalized growth,[77],0.901
same,normalized growth,[78],1.02
same,normalized growth,[79],0.911
same,normalized growth,[80],0.991
same,normalized growth,[81],0.992
same,normalized growth,[82],1.01
same,normalized growth,[83],1.03
same,normalized growth,[84],1.03
